# Source: PubChem
# MARV entry inh = inhibitors of Marburg virus binding or cell entry | Marburg virus pseudotyped entry inhibition, cell reporter | AID 540276 | 1.8% of 300,000 active | Potency, µM (doses to about 37.8 µM), without a hit: at the top dose activity change, negative = inhibition, hits mostly inhibitors; calls by dose curve; tested in HEK293 cells; note: potency is the fitted concentration of half-maximal effect; % is set by controls: 0 for no effect and ±100 for the full control effect
# Shiga inhibitor = inhibitors of Shiga toxin in Vero cells. Vero cells, Shiga toxin protein synthesis inhibition reporter. inhibition, % at 38.7 µM. 9.2% of 290,000 active. AID 2315; in the data active = inhibition mostly above about 28%, no sharp cut-off; inactive = mostly below about 43%; note: 0% is about no effect
# LASV entry inh = inhibitors of Lassa virus binding or cell entry. Lassa virus pseudotype entry inhibition, cell reporter. Potency, µM (titrated, usually from 37.9 µM), for inactives: top-dose activity change, negative = inhibition, hits mostly inhibitors. 1.2% of 300,000 active; calls by dose curve; tested in HEK293 cells; note: potency is the fitted concentration of half-maximal effect; % is set by controls: 0 for no effect and ±100 for the full control effect; nearly all actives have a fitted effect of over 50% in size
# CHX counter = counter-screen for Shiga toxin inhibitors: cycloheximide protein synthesis inhibition; cell reporter, cycloheximide protein synthesis inhibition counterscreen; max response, %; 12% of 300,000 active; in the data active = max response mostly above about 13%, no sharp cut-off; inactive = mostly below about 14%; note: read at 38.3 µM for the half of the compounds with a filed dose; 0% is about no effect
# An asterisk follows results filed as active; u = inconclusive; x = not tested or not shown; [ ] = another dose, or the depositor's remark. Sampled rows, rich in hits. Any-hit rate of the full collection: about 12%.
SMILES,MARV entry inh,Shiga inhibitor,LASV entry inh,CHX counter
Cc1cc(=O)[nH]c(Nc2ccc(N(C)C)cc2)n1,x,-1,x,1
Cc1nn(-c2ccc(N3CCCC3)nn2)c(C)c1CCC(=O)Nc1ccc(F)c(Cl)c1,x,x,28%[46.1 µM],x
COc1cc(SC)ccc1C(=O)OCC(=O)NC1CCCCC1,u,35,1%[46.1 µM],60*
Cc1cc(C)cc(C(=O)NCC(=O)OCC(=O)Nc2cccnc2Cl)c1,9%[46.1 µM],1,-9%,-5
COc1ccc(C(=O)Nc2nnc(CCS(=O)(=O)c3ccc(C)cc3)s2)cc1,x,42,x,7
Cc1ccc(NC(=O)CN2CCN(C(=O)c3ccco3)CC2)cc1,u,-4,4%[46.1 µM],-4
Cc1ccc(S(=O)(=O)N2CCN(S(C)(=O)=O)C2C)cc1 (centres undefined),8%,x,7%,x
CCCCN(CC)CCCNC(=O)c1ccc2c(c1)NC(=O)CN2C,x,x,1%[46.1 µM],x
CCOC(=O)Cc1ccc(NC(=O)c2ccc([N+](=O)[O-])cc2)cc1,-19%,20,-20%,-1
COc1ccc(CCNC(=O)CCc2c(C)nc3c4cccnc4nn3c2C)cc1OC,-3%[46.1 µM],x,11%[46.1 µM],x
Cc1ccc(Nc2nc(N)c3ccccc3n2)cc1Cl,x,x,x,43*
O=C(N/N=C/c1cccc(O)c1)c1ccc(COc2ccccc2Br)cc1,u,25,12%,10
CC(Oc1cc(-n2cnc3ccc(OC4CCN(C)CC4)cc32)sc1C(N)=O)c1ccccc1Cl (centres undefined),x,x,0.2µM*,x
CN(C)c1ccc(C(=O)c2ccccc2)cc1,7%,41,5%,26*
COc1ccc(C2C=C(C)Nc3nc4ccccc4n32)cc1 (centres undefined),u,111*,u,43*
N=c1scc(-c2ccccc2)n1/N=C/c1ccco1,u,72*,-19%,46*
COc1ccc(C(=O)Nn2c(SCc3cccc([N+](=O)[O-])c3)nc3ccccc3c2=O)cc1,8.9µM*,114*,3.3µM*,61*
CCOC(=O)C1(Cc2cccc(Cl)c2)CCCN(C(=O)c2ccc(C)nc2)C1 (centres undefined),u,-4,-29%,-2
CCCN1CCN(c2ncnc3sc(C(=O)Nc4ccc(C(C)C)cc4)c(C)c23)CC1,x,x,15%[46.1 µM],x
COc1cc(/C=C(\C#N)c2nc3c(s2)CCCC3)ccc1O,-1%,68*,x,50*
CCCCCCCCSc1nnc(-c2ccc(OC)cc2)o1,u,-7,11%,-4
CCCCSc1nc2c(cnn2-c2ccccc2)c(=O)n1N,x,94*,x,42*
c1ccc(C2CCCN(Cc3nc(CC4CC4)no3)CC2)cc1 (centres undefined),u,53*,11%,16*
CN1C(=O)CSc2ccc(NC(=O)N3CCN(c4ccccc4)CC3)cc21,-11%[46.1 µM],-3,1%,14
CCCS(=O)(=O)c1nc(S(=O)(=O)c2ccc(C)cc2)c(NCC(C)C)s1,-9%[46.1 µM],x,-21%[46.1 µM],x
SMILES,MARV entry inh,Shiga inhibitor,LASV entry inh,CHX counter
C/C(=N\NC(=O)c1c([N+](=O)[O-])c(C)nn1C)c1ccc(NC(=O)c2ccc(C)o2)cc1,x,51*,x,25*
C[C@@H](NC(=O)[C@@H]1Cc2ccccc2CN1)C(=O)NC1CCCCC1,u,14,8%[46.1 µM],9
COc1ccc([C@H]2CC(=O)c3c(O)cc(O)cc3O2)cc1O,u,57,u,23*
CC1(C(=O)NCC2CCCO2)Oc2cccnc2NC1=O (centres undefined),16%[46.1 µM],-11,7%,-3
CCOc1ccc(/C=C(\C(=O)O)c2ccc(S(=O)(=O)N3CCCCC3)s2)cc1OC,-1%,x,-7%,x
O=C(C1=C(O)C(=O)N(c2ncccn2)C1c1cccc(Cl)c1)c1ccco1 (centres undefined),-1%,18,20%[14.3 µM],8
Cc1cc(C)cc(NC(=O)c2cc(S(=O)(=O)N3CCCCCC3)cn2C)c1,x,x,1%[46.1 µM],x
CN1C(C(=O)NCc2ccco2)CC2Cn3c(nc4cc(Cl)c(Cl)cc43)C21 (centres undefined),x,2,x,13*
Cc1cccc(-n2ncc3c(N)ncnc32)c1,-16%[46.1 µM],93,-6%,52*
Cc1ccc(NC2CCCN(C(=O)c3ccc(C)c(N4CCNC4=O)c3)C2)cc1C (centres undefined),13%,20,1%,9.9*
CCCOc1cccc(-c2cc(C(=O)N/N=C/c3ccccn3)c3ccccc3n2)c1,u,42*,u,21*
S=C(Nc1ccc(Oc2ccccc2)cc1)N1CCOCC1,-2%,25,-19%,12*
O=C(CSCc1ccc(Cl)cc1Cl)Nc1nccs1,-33%,-15,20%,-3
CCOC(=O)c1noc2nc(C)n(CC(=O)Nc3ccc(Br)cc3C)c(=O)c12,x,x,12%[46.1 µM],x
CCOc1ccc2oc(C(=O)N3CC(C)OC(C)C3)c(C)c2c1 (centres undefined),-3%[46.1 µM],18,u,24*
Cc1ccc(C)c(CN2CCC(CNC(=O)Nc3ccc(Cl)cc3)CC2)c1,u,27,-6%[46.1 µM],31
COc1ccc(CCN2C(=O)CC(NNC(=O)c3ccccc3Br)C2=O)cc1OC (centres undefined),14%,-3,-8%,-5
CC(=O)c1cc(C#N)c(SCC(=O)OC(C)C)nc1C,-18%,26*,17%,18*
COc1ccc(C2CC(=O)c3c(C)nc(N4CCN(Cc5ccccc5)CC4)nc3C2)cc1OC (centres undefined),18µM*,16,8.2µM*,3
Cn1c(/C=N/O)nc2ccccc21,x,19,x,12
CC(C)NC(=O)COc1ccc(OCc2ccccc2)cc1,x,29,x,20*
COc1ccc(-n2nc([N+](=O)[O-])c(=NCCC3=CCCCC3)n2O)cc1,9%,46,24%,32*
O=C(COC(=O)c1cc(=O)c2ccccc2o1)Nc1ccc2ccccc2c1,19%,-22,23%,11*
CCCn1c(=N)n(CC(O)COc2ccc(C)cc2)c2ccccc21 (centres undefined),u,-7,u,-4
CCCc1nc(Nc2nc3ccccc3o2)nc(C)c1C(=O)OCC,-28%,129*,-7%,61*
SMILES,MARV entry inh,Shiga inhibitor,LASV entry inh,CHX counter
Cc1cccc(C)c1NC(=O)/C(C#N)=C/c1ccc(-c2ccc(C(=O)O)cc2)o1,u,70*,u,21*
CC(SCc1ccccc1)C(=O)Nc1ccc2c(c1)OCO2 (centres undefined),22%,44,u,37*
COc1ccccc1NS(=O)(=O)c1cc([N+](=O)[O-])ccc1N/N=C/c1sc(N2CCOCC2)nc1-c1ccccc1,22%,14,-2%,-2
CCOC(=O)C1=C(O)/C(=C\c2sccc2C)N=C1C,-2%,33,13%,2
CCN(CC)c1nc(SCCOC(=O)Nc2ccccc2)nc(N(CC)CC)n1,u,29,u,16*
CCc1sc(C(=O)Nc2cccnc2)cc1Br,10%[46.1 µM],47*,-14%[46.1 µM],30*
O=C1CN(C(=O)Nc2ccccc2Cl)C(c2ccccc2)c2c(sc3c2CCCC3)N1 (centres undefined),-4%[46.1 µM],x,-23%[46.1 µM],x
COc1ccc(Br)cc1/C=N/NC(=O)c1ccc(COc2ccc3c(c2)CCC3)o1,u,-5,23%,1
Cc1ccccc1/C=C/C1=NCCN1,11µM*,x,u,x
CCCn1c2ccccc2c2cnn(CC(=O)NCC3CCN(Cc4ccc(F)cc4)CC3)c(=O)c21,x,x,3%[46.1 µM],x
